# Results taken from PubChem BioAssay (Tox21).
# Inconclusive results are not listed. Entries that show only a call come without a potency. Calls of active or inactive are those of the source. The call rests on the fitted dose curve; in most records, active means well fitted curve in the direction sought with a large enough effect in the repeat runs; inconclusive means weak or mixed curves; inactive means no such curve, though single readings can be large; an effect the other way counts as inactive or inconclusive.
# Columns and labels:
# [1] = A CellTox Green Cytotoxicity Assay to monitor cytotoxicity in HEK293 cells - 32 hour (AID 1224881); further: nearly all actives have a fitted effect of over 40% in size
# Outline: (§1)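 HEK293 cells premixed with CellTox Green dye were seeded at 600 cells/well and left 5 h at 37 C/5% CO2 before pin transfer of 23 nL compound in DMSO. Fluorescence from dye bound to dead-cell DNA was read during 40 h treatment.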
# [2] = A CellTox Green Cytotoxicity Assay to monitor cytotoxicity in HepG2 cells - 0 hour (AID 1224882); further: nearly all actives have a fitted effect of over 35% in size
# Outline: (§2)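 HepG2 cells were seeded together with the CellTox Green dye at 600 cells/well, left 5 h at 37 C/5% CO2, then given compounds in DMSO. Fluorescence from dye bound to dead-cell DNA was read repeatedly over 40 h of treatment at 37 C.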
# [3] = A CellTox Green Cytotoxicity Assay to monitor cytotoxicity in HepG2 cells - 32 hour (AID 1224883); further: nearly all actives have a fitted effect of over 50% in size
# Outline: as §2
# [4] = A CellTox Green Cytotoxicity Assay to monitor cytotoxicity in HEK293 cells - 8 hour (AID 1224884); further: nearly all actives have a fitted effect of over 35% in size
# Outline: as §1
# [5] = qHTS RealTime-Glo MT Cell Viability Assay in HEK293 cells - 24 hour (AID 1224886); further: nearly all actives have a fitted effect of over 50% in size; further: potency means the concentration at half of the fitted maximal effect; on activity change, negative = cytotoxicity: top concentration of the series differs between compounds
# Outline: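 Viability tracked continuously by luminescence as live cells reduce a prosubstrate for NanoLuc; HEK293 cells preincubated 5 h, compound-treated at 37 C, and read at 0, 8, 16, 24, 32 and 40 h.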
# [6] = qHTS RealTime-Glo MT Cell Viability Assay in HEK293 cells - 8 hour (AID 1224887); further: nearly all actives have a fitted effect of over 50% in size; further: potency means the concentration at half of the fitted maximal effect; on activity change, negative = cytotoxicity: top concentration of the series differs between compounds
# Outline: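 HEK293 cells mixed with RealTime-Glo reagents (NanoLuc plus cell-permeant prosubstrate) at 600 cells/well, preincubated 5 h at 37 C/5% CO2, then given 23 nL compound in DMSO. Nonlytic luminescence from viable cells was read at 0, 8, 16, 24, 32 and 40 h.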
# [7] = A CellTox Green Cytotoxicity Assay to monitor cytotoxicity in HEK293 cells - 16 hour (AID 1224888); further: nearly all actives have a fitted effect of over 35% in size
# Outline: as §1
# [8] = qHTS RealTime-Glo MT Cell Viability Assay in HepG2 cells - 0 hour (AID 1224889); further: nearly all actives have a fitted effect of over 50% in size; further: potency means the concentration at half of the fitted maximal effect
# Outline: (§3)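 Viability was tracked continuously by NanoLuc luminescence from prosubstrate reduced by living HepG2 cells, at successive time points over 40 h of compound exposure. Cells with reagent were preincubated 5 h at 37 °C before compound addition.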
# [9] = qHTS RealTime-Glo MT Cell Viability Assay in HepG2 cells - 16 hour (AID 1224885); further: nearly all actives have a fitted effect of over 50% in size
# Outline: as §3
smiles,measurement,setting,value
CCc1cc(Cl)c(OC)c(C(=O)NC[C@@H]2CCCN2CC)c1O,Potency,[1],inactive
same,Potency,[2],inactive
same,Potency,[3],inactive
same,Potency,[4],inactive
same,Potency,[5],inactive
same,Potency,[6],inactive
same,Potency,[7],inactive
same,Potency,[8],inactive
Cc1c(-c2ccccc2)oc2c(C(=O)OCCN3CCCCC3)cccc2c1=O,Potency,[1],inactive
same,Potency,[2],inactive
same,Potency,[3],inactive
same,Potency,[4],inactive
same,outcome,[9],inactive
same,Potency,[6],19 µM (active)
same,Potency,[7],inactive
Cc1cn([C@@H]2O[C@H](CO)[C@@H](O)[C@@H]2F)c(=O)[nH]c1=O,Potency,[1],inactive
same,Potency,[3],inactive
same,Potency,[4],inactive
same,outcome,[9],inactive
same,Potency,[5],inactive
same,Potency,[6],inactive
same,Potency,[7],inactive
same,Potency,[8],inactive
CCOC(=O)CS,Potency,[1],inactive
same,Potency,[2],inactive
same,Potency,[3],inactive
same,Potency,[4],inactive
same,Potency,[5],inactive
same,Potency,[6],inactive
same,Potency,[7],inactive
same,Potency,[8],inactive
O=C(O)[C@@H]1CSCN1,Potency,[2],inactive
same,Potency,[3],inactive
same,Potency,[4],inactive
same,outcome,[9],inactive
same,Potency,[6],inactive
same,Potency,[7],inactive
same,Potency,[8],inactive
CCc1cc2cc(OC)c(OC)cc2c(Cc2ccccc2)n1,Potency,[4],inactive
same,Potency,[5],16.9 µM (active)
same,Potency,[6],16.9 µM (active)
same,Potency,[7],inactive
same,Potency,[8],inactive
CCCC(CCC)(C(=O)OCC)C(=O)OCC,Potency,[2],inactive
same,Potency,[3],inactive
same,Potency,[4],inactive
same,outcome,[9],inactive
same,Potency,[5],inactive
same,Potency,[6],inactive
same,Potency,[7],inactive
same,Potency,[8],inactive
CN(C)CC[C@@H](c1ccc(Cl)cc1)c1ccccn1,Potency,[1],inactive
same,Potency,[2],inactive
same,Potency,[3],inactive
same,Potency,[4],inactive
same,Potency,[5],inactive
same,Potency,[6],inactive
same,Potency,[7],inactive
NCCCN1CCN(CCCN)CC1,Potency,[2],inactive
same,Potency,[4],inactive
same,outcome,[9],inactive
same,Potency,[5],inactive
same,Potency,[6],inactive
same,Potency,[7],inactive
same,Potency,[8],inactive
Cc1cc2nc(N)sc2cc1C,Potency,[1],inactive
same,Potency,[3],inactive
same,Potency,[4],inactive
same,Potency,[5],inactive
same,Potency,[6],inactive
same,Potency,[7],inactive
same,Potency,[8],inactive
COc1cc2c(cc1N)oc1ccccc12,Potency,[1],inactive
same,Potency,[3],inactive
same,Potency,[4],inactive
same,outcome,[9],inactive
same,Potency,[7],inactive
NC/C=C/C(=O)O,Potency,[1],inactive
same,Potency,[2],inactive
same,Potency,[3],inactive
same,Potency,[4],inactive
same,outcome,[9],inactive
same,Potency,[5],inactive
same,Potency,[6],inactive
same,Potency,[7],inactive
same,Potency,[8],inactive
CC1(C)O[C@@H]2C[C@H]3[C@@H]4CCC5=CC(=O)CC[C@]5(C)[C@@]4(F)[C@@H](O)C[C@]3(C)[C@]2(C(=O)CCl)O1,Potency,[1],inactive
same,Potency,[2],inactive
same,Potency,[3],inactive
same,Potency,[4],inactive
same,outcome,[9],inactive
same,Potency,[6],inactive
same,Potency,[7],inactive
same,Potency,[8],5.35 µM (active)
C[C@]12CCC(=O)C=C1CC[C@@H]1[C@@H]2CC[C@@]2(C)[C@H]1CC[C@]2(O)C(=O)CO,Potency,[1],inactive
same,Potency,[2],inactive
same,Potency,[3],inactive
same,Potency,[4],inactive
same,outcome,[9],inactive
same,Potency,[6],inactive
same,Potency,[7],inactive
O=C1N(c2ccccc2)c2ccccc2C1(Cc1ccncc1)Cc1ccncc1,Potency,[3],inactive
same,Potency,[4],inactive
same,Potency,[5],inactive
same,Potency,[6],inactive
same,Potency,[7],inactive
same,Potency,[8],inactive
COc1ccc(Nc2ccc(OC)cc2)cc1,Potency,[1],inactive
same,Potency,[2],inactive
same,Potency,[3],inactive
same,Potency,[4],inactive
same,outcome,[9],inactive
same,Potency,[6],14.1 µM (active)
same,Potency,[7],inactive
same,Potency,[8],inactive
CC(C)(CO)[C@@H](O)C(=O)NCCC(=O)O,Potency,[1],inactive
same,Potency,[2],inactive
same,Potency,[3],inactive
same,Potency,[4],inactive
same,Potency,[5],inactive
same,Potency,[6],inactive
same,Potency,[7],inactive
same,Potency,[8],inactive
C[C@@H]1CN(c2c(F)c(F)c3c(=O)c(C(=O)O)cn(C4CC4)c3c2F)C[C@H](C)N1,cytotoxicity increase,[1],-0.134% [at 15.8 µM] (inactive)
same,cytotoxicity,[2],-1.92% [at 15.8 µM] (inactive)
same,cytotoxicity increase,[3],-14.8% [at 15.8 µM] (inactive)
same,cytotoxicity increase,[4],-0.256% [at 15.8 µM] (inactive)
same,"activity change, negative = cytotoxic",[9],-2.02% [at 15.8 µM] (inactive)
same,"activity change, negative = cytotoxicity",[5],9.9% [at 15.8 µM] (inactive)
same,"activity change, negative = cytotoxicity",[6],0.326% [at 15.8 µM] (inactive)
same,activity change,[7],"1.09% [at 15.8 µM, stronger effect = higher value] (inactive)"
same,"activity change, negative = cytotoxicity",[8],-0.832% [at 15.8 µM] (inactive)
